VACV Venus inh – qHTS for Stage-Specific Inhibitors of Vaccinia Orthopoxvirus: Venus Reporter Primary qHTS | Vaccinia virus Venus reporter expression, fluorescence | Potency, µM (series often up to 36.5 µM), for inactives: at the top dose activity change, negative = inhibition, actives largely listed as inhibitors | 0.46% of 330,000 active | AID 720580, 2013; calls by dose curve; tested in A549 cells; further: potency means the concentration at half of the fitted maximal effect; nearly all actives have a fitted effect of over 30% in size
Vaccinia mCherry – qHTS for Stage-Specific Inhibitors of Vaccinia Orthopoxvirus: mCherry Reporter Primary qHTS. 0.63% of 310,000 active. AID 720579, 2013. Vaccinia virus mCherry reporter infection, fluorescence. Potency, µM (top dose mostly 36.5 µM), inactives show at the highest dose activity change, negative = inhibition, usual class: inhibitors; calls by dose curve; tested in A549 cells; further: potency means the concentration at half of the fitted maximal effect; nearly all actives have a fitted effect of over 35% in size
FMDV inh – High Throughput Screening for Foot and Mouth Disease Virus Antivirals; FMDV antiviral cell-based qHTS; Potency, µM (highest dose often 57.9 µM), for inactives: top-dose activity change, negative = inhibition, hits mostly inhibitors; 1.2% of 410,000 active; AID 1159524, 2015; calls by dose curve; tested in HEK293T cells; further: read-out not given here; potency means the concentration at half of the fitted maximal effect; nearly all actives have a fitted effect of over 45% in size
HCV inh – qHTS Assay for Inhibitors of Hepatitis C Virus (HCV) | Huh7.5.1 HCVcc-Cre infection, luciferase reporter, 44 h | Potency, µM (highest dose often 41.8 µM), for inactives: at the highest dose activity change, negative = inhibition, hits mostly inhibitors | 3.4% of 340,000 active; active means well fitted inhibition curve with a large enough effect; inconclusive means small, poorly fitted or top-dose-only effect, or another doubt; inactive means no such curve, though single readings can be large or run the other way; further: potency means the concentration at half of the fitted maximal effect
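1,000 cells/well; 4 h culture; + compound; + HCVcc-Cre (~0.5 moi); 44 h; luciferase substrate, RT 15 min; read 15 sec.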
HCMV inh – qHTS Assay for inhibitors of the human cytomegalovirus (HCMV) | HFF cells, HCMV-luciferase reporter, 72 h; hits give low values | activity change, negative = inhibition, % at 57.5 µM | 4.5% of 410,000 active | AID 1259415, 2018; in the data active means activity change below about -60%; inconclusive means no clear call, values can overlap the other calls; inactive means above about -39%
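Cell-based, HFFs, 1000 cells/well, 16 h 37C; cpds in DMSO + HCMV-luc, MOI 1 PFU/cell; 72 h 37C; OneGlo luminescence after 5 min RT; norm. to buffer vs Salinomycin 10uM.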
Numbers without * were called inactive; i = inactive; ? = inconclusive; · = no result shown; + = active, no number; [ ] = another dose, or the depositor's remark. Hits are enriched below; roughly 7.3% of the tested compounds scored in any of these assays. On the % scale 0 is the no-effect control and ±100 the full control effect.

SMILES	VACV Venus inh	Vaccinia mCherry	FMDV inh	HCV inh	HCMV inh
COc1ccc(CNC(=O)Cc2c(C)c3c(cc(C)c4c(C)c(C)oc43)oc2=O)cc1OC	-7%	-16%	-6%	·	0
Cc1oc(-c2ccc3c(c2)OCCO3)cc1C(=O)O	-11%	-2%	2.2µM*	14%	-63*
COc1ccc(Nc2nc(-c3cccc(Cl)c3)c3c(n2)-c2ccccc2OC3)cc1	-7%	-6%	-23%	·	-25
COC(=O)CN1C(=O)N/C(=C/c2cc3c(cc2OC)OCO3)C1=O	-9%	i	5%	12%	16
CCOC(=O)N1CCN(c2c(NCCCN(C)c3ccccc3)c(=O)c2=O)CC1	0%	-29%	-16%	-1%	-75*
CC1=C(C(=O)OCC2CCCCC2)C(c2ccc(F)cc2F)CC(=O)N1 (centres undefined)	-17%	-15%	?	·	-105*
COc1ccc(/C=N/NC(=O)c2sccc2C)c2ccccc12	·	·	35%	14%	-62*
O=C(c1ccco1)N1CCN(c2nc(C(F)(F)F)nc3c2nnn3Cc2ccccc2)CC1	·	·	14µM*	4µM*	-76*
Cc1ncc(CO)c(CO)c1OCC(O)CN1CCN(c2ccc(F)cc2)CC1 (centres undefined)	-10%	25%	-24%	·	-34
NC(=S)N/N=C/c1ccc(Br)o1	?	?	4%	15%	?
COc1cc2cc(c1Cl)N(C)C(=O)CC(OC(=O)C(C)N(C)C(C)=O)C1(C)OC1C(C)C1CC(O)(NC(=O)O1)C(OC)C=CC=C(C)C2 (centres undefined)	-34%	?	-10%	?	-80*
O=C(Nc1cccc(S(=O)(=O)N2CCOCC2)c1)c1cn(-c2ccccc2)nc1-c1ccccc1	-14%	i	26%	15%	-64*
CCCCn1nnnc1C(Nc1ccccc1C(C)=O)C1CC1 (centres undefined)	·	·	·	·	45
O=C(/C=C/c1cn(-c2ccccc2)nc1-c1cccnc1)c1ccco1	?	-29%	14µM*	?	-99*
CS(=O)(=O)c1nc([N+](=O)[O-])nn1CCCc1ccccc1	-4%	-13%	18µM*	?	·
COc1ccc(-c2noc(CCC(=O)NCCN3CCN(c4ccccc4F)CC3)n2)cc1	-25%	·	?	6.3µM*	-35
O=C(CSc1nc(-c2ccc(F)cc2)[nH]c1-c1ccccc1)NCC1CCCO1 (centres undefined)	-10%	-14%	-28%	·	-6
NS(=O)(=O)c1cccc(Nc2nc3ccccc3nc2NS(=O)(=O)c2ccc(Cl)cc2)c1	4%	i	-8%	8%	17
Cc1ccc(NS(=O)(=O)c2ccc(Cl)nc2)c(C)c1	-29%	?	1%	?	-22
Cc1ccc(N=Nc2ccc(C)cc2NC(=O)Nc2ccccc2F)cc1	-23%	-19%	44%	?	-67*
FC(F)(F)c1nc(N2CCCC2)ncc1-c1nnnn1-c1ccccc1	·	·	18µM*	11µM*	-72*
CCC1(c2ccccc2)NC(=O)N(CC(=O)NNC(=O)COc2ccc(Cl)cc2C)C1=O (centres undefined)	-18%	-24%	-19%	-7%	-21
CCOc1ccccc1N(CC(=O)Nc1ccc(OC)cc1)S(=O)(=O)c1ccccc1	·	·	37%	?	?
Cc1cccc(CNc2ccc(C(CC(N)=O)NC(=O)Cc3cccc4ccccc34)cc2[N+](=O)[O-])c1 (centres undefined)	-13%	-8%	-24%	-29%	-79*
Cc1cc(C)cc(NC(=O)Cn2cc(C(=O)C3CCCCC3)c3ccccc32)c1	?	?	-16%	·	-28
SMILES	VACV Venus inh	Vaccinia mCherry	FMDV inh	HCV inh	HCMV inh
O=C(C[C@H]1C[C@H](C(=O)N2CCOCC2)[C@@]2(CCC3CCCC3)c3[nH]c4cc(-c5ccco5)ccc4c3CCN2C1=O)NCCc1ccccn1	10µM*	?	-27%	-22%	-23
COc1ccc(C(=O)c2cn(Cc3ccc(F)cc3)c3ccc(C)cc3c2=O)cc1	-8%	-10%	-24%	·	-17
COc1ccc(S(=O)(=O)NCc2nc(N3CCCC3)c3cccc(C)c3n2)cc1OC	8%	-9%	-5%	·	·
COc1ccc(CC(=O)NCc2nc3cccnc3n2Cc2ccc(F)cc2)cc1OC	-16%	-21%	-19%	·	-31
C=CCOC(=O)C1=C(C)NC(SCC)=C(C#N)C1c1ccc(Cl)cc1 (centres undefined)	-20%	i	?	10µM*	-30
CCCc1cc(=O)oc2cc(C)cc(OC(C)C(=O)NCc3ccncc3)c12 (centres undefined)	·	·	1%	?	23
CC[C@]12c3[nH]c4ccccc4c3CCN1C(=O)C(CC(=O)NCCCn1ccnc1)C[C@@H]2C(=O)N1CCN(C(=O)c2ccco2)CC1 (some centres undefined)	-3%	-6%	-16%	?	-9
COc1ccccc1Sc1nc(-c2ccccn2)ncc1OC	-29%	5µM*	-11%	?	?
Cc1[nH]c2ccccc2c1N=Nc1ccccc1F	-27%	?	12%	10µM*	-5
CCc1cc(C(=O)NNC(=S)NC2CCCCC2)cs1	·	·	77%	?	25
Cc1ccc(C)c(NS(=O)(=O)c2cc(C(=O)NCc3ccncc3)ccc2C)c1	-9%	-23%	39%	?	-69*
CCOc1ccccc1N(CC(=O)Nc1cccc(OC)c1)S(=O)(=O)c1ccccc1	-6%	0%	-6%	3%	-107*
N#Cc1c(CSCC(=O)O)cc(=O)n2c1[nH]c1ccccc12	·	·	-7%	1%	11
CN1C(=O)/C(=C/c2cccc([N+](=O)[O-])c2)C(=O)N1c1ccccc1	-8%	-10%	32µM*	30%	-4
O=S(=O)(NCc1ccccc1)c1ccc(-n2cccn2)cc1	·	·	20%	7%	-12
COc1ccc(N2CCN(C(=O)c3ccc(CNS(=O)(=O)c4cccc(OC)c4)cc3)CC2)cc1	-22%	?	-26%	3.5µM*	-38
O=C(OCc1ccc(Br)cc1)c1cc([N+](=O)[O-])ccc1N1CCOCC1	?	-26%	0%	·	-30
CC1CCCCC12NC(=O)N(CC(=O)OCc1ccc(Br)cc1)C2=O (centres undefined)	·	·	?	1%	+
O=C(Nc1cccc(S(=O)(=O)N2CCCCC2)c1)c1cc(=O)[nH]c2ccccc12	-7%	0%	-12%	?	4
CC(=O)c1cn(CC(=O)Nc2ccccc2F)c2ccccc12	-9%	-14%	0%	11µM*	-12
COc1ccc([C@H]2C[C@H](O)[C@@H](n3cc(-c4ccc(F)cc4)nn3)CN2Cc2cccs2)cc1	10µM*	10µM*	?	·	-67*
CC1O[C@@H](OC2CC(O)[C@@]3(CO)C4C(O)C[C@@]5(C)C(C6=CC(=O)OC6)CC[C@]5(O)C4CC[C@]3(O)C2)C(O)C(O)C1O (some centres undefined)	0.28µM*	0.32µM*	0%	·	·
COC(=O)c1ccccc1NC1=C/C(=N\S(=O)(=O)c2cccs2)c2ccccc2C1=O	?	?	2.5µM*	8.9µM*	-30

Screening data from PubChem.
